The nature of experiment [1]: Primary qHTS for inhibitors of nuclear receptor binding SET domain protein 2 (NSD2) in an isogenic RCH-ACV NSD2 p.E1099K mutant (9B) (AID 1645876). The settings on record: RCH-ACV NSD2 E1099K (9B) viability, CellTiter-Glo, 72 h; series mostly up to 44.9 µM. (In general: Quantitative high-throughput screening tests each substance at several concentrations.)
Experiment [2] can be described thus: Primary qHTS for inhibitors of nuclear receptor binding SET domain protein 2 (NSD2) in an RCH-ACV wild type WT cells (2C) (AID 1645877). Particulars: RCH-ACV (leukaemia line) NSD2 WT (2C) viability, CellTiter-Glo, 72 h; series mostly up to 44.9 µM.

Each structure is given as a SMILES string. Results filed as inconclusive are left out. A call without a number means that no potency is given here. The source made the active and inactive calls. The call rests on the fitted dose curve; in most records, active means well fitted curve in the direction sought with a large enough effect; inconclusive means small, poorly fitted or top-dose-only effect, or another doubt; inactive means no such curve, though single readings can be large; an effect the other way counts as inactive or inconclusive.
Further: nearly all actives have a fitted effect of over 70% in size.

On to `C=C1C(O[C@@H]2O[C@H](CO)[C@@H](O)[C@H](O)[C@@H]2O)CC2C(C)(C)C(O)CCC2(C)C1CC/C(C)=C\CO` (some centres undefined), for which the Potency entry in experiment [1] and in experiment [2] was “inactive” in each case.
`COc1cc(C2Oc3c(OC)cc(/C=C/C(=O)OC[C@H]4O[C@@H](OC(C)(C)C(=O)O)[C@H](O)[C@@H](O)[C@@H]4O)cc3C2CO)ccc1O` (some centres undefined): the Potency result in experiment [1] and in experiment [2] was “inactive” in each case.
As for `CC(=O)OC1C=C(C(=O)O)C2(CO)CCC(C)C(C)(CCc3ccoc3)C2C1` (centres undefined), the Potency result in experiment [1] and in experiment [2] was “inactive” each time.
Take `CC(CCC1C(C(=O)O)=CC(=O)CC1(C)C)O[C@@H]1O[C@H](CO)[C@@H](O)[C@H](O)[C@H]1O` (some centres undefined): the Potency entry in experiment [1] and in experiment [2] was “inactive” throughout.
Turning to `CCC(NC(=O)CC(NC(=O)C(CO)NC(=O)C(CC)NC(=O)c1ccc[nH]1)c1ccccc1)C(=O)O` (centres undefined), the Potency result in experiment [1] and in experiment [2] was “inactive” each time.
On to `COc1ccc2c3c1O[C@H]1C[C@@H](O)C=C[C@@]31CCN(C)C2`, for which the Potency entry in experiment [1] and in experiment [2] was “inactive” each time.
Regarding `C[C@@H]1CC[C@H]2C(C)(C)[C@H](O)[C@H](O)C[C@]2(C)[C@@]12Cc1c(O)cc3c(c1O2)CNC3=O`, the Potency result in experiment [1] and in experiment [2] was “inactive” each time.
